Assay results reported in the supplement of paper PMC10646978.
± gives the standard deviation.

Columns and labels:
Settings in all cases: modulator concentration 10 µM
[1] = tested on: RAW-Dual (murine macrophage reporter line); assay: NF-kB reporter (SEAP) activity fold change vs agonist alone; higher = enhanced NF-kB activity
In short: (§1)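 RAW-Dual murine macrophage reporter cells were seeded at 50 000 per well in 384-well plates and pre-incubated 1 hour at 37 °C with compound pin-transferred to 10 μM final. After 1 hour, a PRR agonist was added and cells incubated overnight. Supernatant NF-κB (SEAP, QUANTI-Blue, 620 nm absorbance) and IRF (Lucia luciferase, QUANTI-Luc, luminescence) signals were divided by the mean agonist-only control on the same plate to give fold change. Two replicate plates were averaged, with errors by propagation.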

[2] = tested on: RAW-Dual (murine macrophage reporter line); assay: IRF reporter (Lucia luciferase) activity fold change vs agonist alone; higher = enhanced IRF activity
In short: as §1

[3] = tested on: RAW-Dual (murine macrophage reporter line); assay: viability score (confluency relative to resting cells, overnight) (fraction); higher = more viable, active = viable (0.7 or more)
In short: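 RAW-Dual macrophages in 384-well plates were incubated overnight with compound, final concentration 10 μM. Confluency images from IncuCyte were processed in IncuCyte software into two masks covering all imaged wells. The viability score is each well's confluency relative to resting cells, and a compound met the cutoff when both masks exceeded 70% of resting cells.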

[4] = agonist: CpG ODN 1826 0.5 ug/mL

| SMILES | NF-kB reporter [1, 4] | NF-kB reporter ([1]; agonist: LPS 0.1 ug/mL) | NF-kB reporter ([1]; agonist: MPLA […]) | IRF reporter ([2]; agonist: 3'3'-cGAMP 10 ug/mL) | IRF reporter ([2]; agonist: LPS 0.1 ug/mL) | IRF reporter ([2]; agonist: MPLA […]) | viability score [3] |
| --- | --- | --- | --- | --- | --- | --- | --- |
| CCOc1ccccc1NC(=O)Nc1ccc2c(c1)CC(=O)N2CC | 1.17 ± 0.083 | 0.945 ± 0.092 | 0.998 ± 0.028 | 0.694 ± 0.037 | 0.844 ± 0.077 | 0.797 ± 0.089 | 0.998 (active) |
| CCC(=O)NS(=O)(=O)c1ccc(-c2c(-c3ccccc3)noc2C)cc1 | 0.921 ± 0.14 | 1.2 ± 0.26 | 0.905 ± 0.05 | 0.971 ± 0.051 | 1.47 ± 0.31 | 1.25 ± 0.1 | 0.996 (active) |
| CC(Cc1ccc(O)c(O)c1)C(C)Cc1ccc(O)c(O)c1 (configuration not stated) | 1.16 ± 0.31 | 0.645 ± 0.057 | 1.31 ± 0.094 | 0.0338 ± 0.0028 | 0.509 ± 0.062 | 0.544 ± 0.055 | 0.618 (inactive) |
| CCOC(=O)[C@H](CCc1ccccc1)N[C@H]1CCc2ccccc2N(CC(=O)O)C1=O [Prestw-1129] | 1.13 ± 0.097 | 0.978 ± 0.079 | 0.941 ± 0.06 | 1.02 ± 0.045 | 1 ± 0.047 | 0.879 ± 0.087 | 0.994 (active) |
| COc1ccc(C(=O)Nc2sc3c(c2C(N)=O)CCC(C)C3)c(OC)c1 (configuration not stated) | 1.09 ± 0.11 | 1.08 ± 0.067 | 0.947 ± 0.058 | 0.907 ± 0.068 | 1.5 ± 0.2 | 1.22 ± 0.11 | 1.01 (active) |
| OCCN1CCN(CC/C=C2/c3ccccc3Sc3ccc(Cl)cc32)CC1 [Prestw-998] | 0.395 ± 0.067 | 0.914 ± 0.093 | 1.36 ± 0.26 | 0.303 ± 0.008 | 1.85 ± 0.3 | 2.43 ± 0.28 | 0.624 (inactive) |
| COc1ccc(C=C(NC(=O)c2ccccc2)C(=O)NCCC(=O)OCc2ccccc2)cc1 | 0.996 ± 0.082 | 1.04 ± 0.096 | 0.875 ± 0.073 | 0.841 ± 0.024 | 1.4 ± 0.14 | 1.11 ± 0.22 | 1.01 (active) |
| CC1(C)CC(=O)C2=C(C1)OC(N)=C(C#N)C2C1CCCCC1 (configuration not stated) | 0.983 ± 0.076 | 0.926 ± 0.12 | 0.929 ± 0.093 | 0.987 ± 0.089 | 1.33 ± 0.22 | 1.47 ± 0.19 | 1.01 (active) |
| COc1ccccc1S(=O)(=O)N1CC(Oc2nc3c(C(F)(F)F)cccc3s2)C1 | 0.935 ± 0.047 | 1.18 ± 0.097 | 1.38 ± 0.14 | 1.4 ± 0.15 | 1.43 ± 0.23 | 1.5 ± 0.4 | 1 (active) |
| COC(=O)C1=C(C)NC(=O)CC1c1cc([N+](=O)[O-])ccc1Cl (configuration not stated) | 0.933 ± 0.055 | 0.986 ± 0.11 | 0.955 ± 0.058 | 0.966 ± 0.032 | 1.16 ± 0.099 | 0.994 ± 0.24 | 0.988 (active) |
| CCOC(=O)C(CCc1ccccc1)NC(C)C(=O)N1Cc2ccccc2CC1C(=O)O.Cl (configuration not stated) | 1.27 ± 0.31 | 1.05 ± 0.057 | 0.977 ± 0.072 | 0.955 ± 0.046 | 1.22 ± 0.14 | 1.3 ± 0.13 | 0.997 (active) |
| CCN1CCN(S(=O)(=O)c2ccc(Oc3ccccc3)cc2)CC1 | 1 ± 0.061 | 1.01 ± 0.11 | 1.09 ± 0.036 | 0.905 ± 0.043 | 1.09 ± 0.1 | 1.03 ± 0.21 | 0.996 (active) |
| COc1ccc(OC)c(Nc2nc(-c3c(C)nc4ncccn34)cs2)c1 | 2.14 ± 0.18 | 1.35 ± 0.12 | 1.09 ± 0.083 | 0.3 ± 0.014 | 0.381 ± 0.035 | 0.361 ± 0.066 | 0.907 (active) |
| COc1ccc(C=NN2CCN(C)CC2)c(OC)c1 | 0.84 ± 0.065 | 0.95 ± 0.047 | 1.04 ± 0.09 | 0.914 ± 0.056 | 1.25 ± 0.08 | 1.33 ± 0.11 | 1.01 (active) |
| O=C(Cc1ccc([N+](=O)[O-])cc1)NN=Cc1ccccn1 | 1.09 ± 0.18 | 1.07 ± 0.077 | 1.04 ± 0.04 | 0.89 ± 0.11 | 1.05 ± 0.12 | 1.08 ± 0.14 | 1 (active) |
| COc1ccc(-c2oc3ccc(OC)cc3c2C(=O)Nc2ccccc2Cl)cc1 | 0.872 ± 0.051 | 1.05 ± 0.11 | 1.42 ± 0.041 | 0.756 ± 0.052 | 0.865 ± 0.062 | 1.84 ± 0.28 | 1 (active) |
| Fc1ccc2ccccc2c1 | 0.958 ± 0.077 | 0.979 ± 0.16 | 1.01 ± 0.13 | 1.03 ± 0.033 | 1.12 ± 0.12 | 1.15 ± 0.18 | 1.01 (active) |
| NS(=O)(=O)c1ccc(F)cc1 | 0.947 ± 0.076 | 1.04 ± 0.076 | 0.997 ± 0.11 | 0.977 ± 0.031 | 1.24 ± 0.2 | 1.23 ± 0.17 | 1.02 (active) |
| COC1CC2CCC(C1)N2S(=O)(=O)c1ccc(Br)cc1 (configuration not stated) | 0.93 ± 0.089 | 1.05 ± 0.1 | 0.909 ± 0.04 | 1.01 ± 0.11 | 1.22 ± 0.16 | 1.15 ± 0.24 | 1.01 (active) |
| O=c1n(CCCN2CCN(c3cccc(Cl)c3)CC2)nc2ccccn12 [Prestw-292] | 0.813 ± 0.062 | 0.912 ± 0.067 | 0.899 ± 0.089 | 0.932 ± 0.041 | 1.19 ± 0.14 | 1.19 ± 0.24 | 1.06 (active) |
| COc1ccc(C=Nn2cc(-c3ccc(Cl)cc3)nc2N=Cc2cc(Br)cc(Br)c2O)cc1 | 0.863 ± 0.068 | 0.919 ± 0.067 | 0.874 ± 0.094 | 0.883 ± 0.037 | 1.08 ± 0.14 | 1.07 ± 0.23 | 1.02 (active) |
| CN1CCC(=C2c3ccccc3CCc3sccc32)CC1.O=C(O)CC(O)C(=O)O | 0.574 ± 0.054 | 0.705 ± 0.035 | 0.868 ± 0.094 | 0.692 ± 0.036 | 1.09 ± 0.073 | 1 ± 0.12 | 0.385 (inactive) |
| O=S(=O)(Nc1nc2ccccc2n2nnnc12)c1ccc(F)cc1 | 1.01 ± 0.1 | 1.03 ± 0.068 | 0.934 ± 0.067 | 0.865 ± 0.021 | 1.21 ± 0.15 | 0.964 ± 0.25 | 1.01 (active) |
| Cc1ccc(C(CNC(=O)NC2CCCC2)OCCO)cc1 (configuration not stated) | 0.622 ± 0.072 | 1.08 ± 0.1 | 0.808 ± 0.047 | 0.944 ± 0.075 | 1.07 ± 0.1 | 1.1 ± 0.27 | 1.01 (active) |
| Nc1ncnc2c1ncn2[C@@H]1O[C@H](CO)[C@@H](O)[C@H]1O | 1.03 ± 0.08 | 1.13 ± 0.079 | 1.17 ± 0.11 | 1.22 ± 0.25 | 0.879 ± 0.03 | 0.852 ± 0.11 | 1 (active) |
| CCOC(=O)C1CCCN(S(=O)(=O)c2ccc(F)cc2)C1 (configuration not stated) | 1.07 ± 0.12 | 1.1 ± 0.11 | 0.97 ± 0.059 | 0.964 ± 0.06 | 1.3 ± 0.18 | 1.02 ± 0.3 | 0.983 (active) |
